In the supplement of paper PMC10338343:
± gives the standard deviation.

Key:
[1] = tested on: MILI (PIWIL2) piRISC loaded with L1MC piRNA (26 nt); test: pre-steady-state target cleavage rate (min^-1); guide: L1MC piRNA 5'p-UAACUAAAUACUAUGCAAGCUGUAGG; higher = faster piRNA-guided slicing of the target; details: auxiliary factor: 500 nM mouse GTSF1;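 also: 1 nM active piRISC with 0.1 nM target library at 33 °C single turnover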
Procedure, shortened: (§1)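 The pre-steady-state cleavage rate was derived from a burst-and-steady-state fit of Cleave-'n-Seq data. For these assays, 1 nM active affinity-purified piRISC loaded with a single synthetic guide was mixed with […] a transcribed, DNA-blocked target RNA library in HEPES–potassium acetate buffer at 33 °C, with or without 500 nM GTSF1 partner protein, for 0–8 or 0–960 min. Sequencing counts of uncleaved targets were normalised to depth and to weakly complementary targets, and k3 was capped at 0.0001 min^-1 after three trials were pooled.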

[2] = tested on: EfPiwi piRISC loaded with L1MC piRNA (26 nt); test: pre-steady-state target cleavage rate (min^-1); auxiliary factor: 500 nM Ephydatia muelleri Gtsf1; guide: L1MC piRNA 5'p-UAACUAAAUACUAUGCAAGCUGUAGG; MIWI and MILI are mouse PIWI proteins and EfPiwi is from a freshwater sponge; tags in brackets are library labels; higher = faster piRNA-guided slicing of the target
Procedure, shortened: as §1

Row | Sequence | pre-steady-state target cleavage rate [1] | pre-steady-state target cleavage rate [2]
1 | UCCUGGAUCAGCUUGCAUACUAUUUAGUAA | 0.0386 ± 0.0077 | 0.00398 ± 0.0023
2 | UCCUGGAACAGCUUGCAUAGUAUAAAGUUA | 0.196 ± 0.029 | 0.00389 ± 0.0023
3 | UCCUGGUACACCUUGCAUAGUAUUAAGUUA | 0.218 ± 0.066 | 0.00356 ± 0.0032
4 | UCCUCCUACAGCUUGCAUAGUAUAUAGUAA | 0.147 ± 0.023 | 0.00441 ± 0.002
5 | UCCUGGAAGAGCUUGCAUAGUAUUUACAAA | 0.0536 ± 0.02 | 0.00396 ± 0.0018
6 | UCCUCCUACAGGUUGCAUAGUAUUUUCAAA | 0.0497 ± 0.013 | 0.00306 ± 0.0021
7 | UCCUGGAUGUCCUUGCAUAGUAUUUAGGUA | 0.0702 ± 0.017 | 0.00431 ± 0.0026
8 | UCCUGGUACAGCUUGCAUAGUAUUUUGAAA | 0.06 ± 0.022 | 0.00282 ± 0.0028
9 | UCCUCCUACAGCUACGAUAGUAUUUAGUUA | 0.232 ± 0.015 | 0.00503 ± 0.0031
10 | UCCUGGAACAGCUUGCAUAGUAUUUGUUA | 0.0747 ± 0.021 | 0.00531 ± 0.0019
11 | UCCUGGAACACCUAGCAUAGUAUUUAGUUA | 0.229 ± 0.032 | 0.00601 ± 0.0036
12 | UCCUCCUAGUGCUUGCAUAGUAUUUAGAAA | 0.0113 ± 0.0046 | 0.00361 ± 0.0021
13 | UCCUCCUACAGCUUGCACUAGUAUUUAGUUA | 0.0877 ± 0.019 | 0.0137 ± 0.0056
14 | UCCUGGUACAGCUAGCAUAGUAUUUAGAAA | 0.0357 ± 0.013 | 0.00319 ± 0.0022
15 | UCCUGCUACAGCUUGCAUAGUAUUAUCUAA | 0.0551 ± 0.014 | 0.00395 ± 0.0027
16 | UCCUCCUACAGCUUGCAUAGUUUUUAGAAA | 0.0703 ± 0.019 | 0.00527 ± 0.0024
17 | UCCUGGAACUGCUUGCAUAGUAUUUUGUUA | 0.101 ± 0.017 | 0.00426 ± 0.0026
18 | UCCUCCUACACCUUGCAUAGUAUUUACAAA | 0.127 ± 0.032 | 0.00304 ± 0.0025
19 | UCCUCCUACAGGUUCCAUAGUAUUUAGUUA | 0.0813 ± 0.027 | 0.0023 ± 0.0012
20 | UCCUGGAUGUCCAUUGCAUAGUAUUUAGUUA | 0.127 ± 0.032 | 0.00326 ± 0.0022
21 | UCCUGCUACAGCUUGCUUAGUAUUAAGUUA | 0.179 ± 0.026 | 0.00988 ± 0.0037
22 | UCCUCCUACAGGAUGCAUAGUAUUUACAAA | 0.0521 ± 0.011 | 0.0028 ± 0.0027
23 | UCCUGGUACAGCUUGCAUAGUAAUAAGUUA | 0.204 ± 0.033 | 0.00546 ± 0.0031
24 | UCCUCCUUCAGCUUGCAUAGUAUUUAGAAA | 0.119 ± 0.021 | 0.00603 ± 0.0031
25 | UCCUCCUACAGCUUGCAAAGUAUUUUGUUA | 0.0808 ± 0.011 | 0.00453 ± 0.0028
26 | UCCUGGAACAGCUUGCAUAGUAAUUUGUUA | 0.0687 ± 0.013 | 0.0032 ± 0.002
27 | UCCUGGAACACCAUGCAUAGUAUUUAGUUA | 0.163 ± 0.018 | 0.00616 ± 0.0041
28 | UCCUGGUACUGCUUGCAUAGUAUUUAGAAA | 0.0143 ± 0.0067 | 0.00409 ± 0.0019
29 | UCCUGGAACAGGUUCCAUAGUAUUUAGUUA | 0.202 ± 0.066 | 0.00255 ± 0.0024
30 | UCCUGCUACAGCUUGCAUAGAAUUUUGUUA | 0.06 ± 0.013 | 0.00457 ± 0.0019
